Screens: PubChem BioAssay, Center for Chemical Genomics, University of Michigan
Dicer processing: inhibitors of Dicer pre-microRNA processing, primary screen, biochemical, cat-ELCCA, chemiluminescence; Endoribonuclease Dicer (Homo sapiens), Q9UPY3; cat-ELCCA pre-miR-21 Dicer processing; stronger effect = higher value; z-score at 25 µM; actives 6% (n = 47,000); AID 1347074, 2019; in the data active = z-score above about 3, passing the limit was not always enough;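 also: plate controls were vehicle for no effect and no enzyme for full effect; higher signal means more uncleaved substrate so more Dicer inhibition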
Starred values were filed as active, the others as inactive. The entries come from a sample that favours hits as a whole.

SMILES	Dicer processing
Oc1ccccc1/C=C/c1nc(-c2ccccc2O)n(-c2ccccc2)n1	11*
O=C(Nc1ccc(-n2nc(C(F)(F)F)cc2C(F)(F)F)cc1)c1ccc(Cl)cc1	-0.44
O=C(NNc1ccc(-c2csnn2)cc1)Nc1ccc(Cl)cc1	0.77
COc1cc(C2N3CC4(C)CN2CC(C)(C3)C4)ccc1O (stereo unspecified)	2.7
CC(NC(=O)OC(C)(C)C)C(=O)NCc1ccccc1 (stereo unspecified)	-0.32
Cc1cc2n(n1)C(c1sccc1C)Nc1c(C)cccc1-2 (stereo unspecified)	0.5
O=C(CSc1nc2ccccc2nc1N1CCCCC1)N1CCN(c2ccccc2)CC1	4.9*
COc1ccc(CN2CCN(C3CCCC3)CC2)cc1OCc1ccccc1	0.06
CC(C)CSc1nnc2[nH]c(=O)cc(N)n12	2.4
CCOC(=O)c1c(C)n(-c2ccc(N(C)C)cc2)c2ccc(OCC(N)=O)cc12	4.6*
Cc1[nH]c(-c2ccccn2)nc(=S)c1Cl	-1.4
CCOC(=O)N1CCc2c(sc3[nH]c(=O)n(-c4ccc(C)cc4)c(=O)c23)C1	-0.56
Cc1ccc2ccc(C(Nc3ccccn3)c3ccc(Cl)cc3)c(O)c2n1 (stereo unspecified)	4.8*
CN(C)/C=N/c1nc2c(s1)CCc1ccccc1-2	-4.7
CCOc1ccccc1NC(=O)NC(=O)N(c1ccccc1)S(C)(=O)=O	-1
CC(=O)c1ccccc1C(=O)c1ccccc1	-1.2
Cc1cc(NC(=O)CSc2n[nH]c(=O)n2-c2ccc3c(c2)OCCO3)n(-c2ccccc2)n1	-0.25
N#CCCN(Cc1ccncc1)C(=O)c1sc2ccccc2c1Cl	-0.64
Oc1ccccc1OCCOc1ccccc1O	-7
Cn1c2c(c(=O)n(C)c1=O)C(c1ccc(OC(=O)c3ccccc3)cc1)C1=C(N2)c2ccccc2C1=O (stereo unspecified)	7.1*
Nc1nc(-c2ccc(Cl)cc2)cs1	-4.2
COc1ccc(CN2CCN(Cc3ccc4c(c3)OCO4)CC2)c2ccccc12	-0.76
COc1cccc(C2CC(C(F)(F)F)n3ncc(C(=O)O)c3N2)c1 (stereo unspecified)	-0.84
O=C(O)c1ccc2nc3ccccc3nc2c1	-1.9
CCCCc1ncc(/C=C2\C(=O)Nc3ccccc32)[nH]1	-0.31
SMILES	Dicer processing
O=C1C(=O)N(Cc2cccnc2)C(c2cccnc2)/C1=C(\O)c1ccc(F)cc1 (stereo unspecified)	-0.59
CSc1nnc(SC2=CC(=O)CC(c3ccccc3)C2)s1 (stereo unspecified)	2.4
CC(Nc1ncnc2ccccc12)C(=O)O (stereo unspecified)	3.3*
CNS(=O)(=O)c1ccc(OC)c(-c2nnc3c4ccccc4c(C)nn23)c1	-0.01
O=C(Cn1c(=O)sc2ccccc21)Nc1ccc(S(=O)(=O)N2CCOCC2)cc1	-1.4
O=C(COC(=O)c1ccccc1Cl)c1ccc(Br)cc1	-0.43
CC1(C)CC(=O)C2=C(C1)NC1=C(C(=O)c3ccccc31)C2c1cccc(O)c1 (stereo unspecified)	2.5
O=C(Oc1ccc2cc(Br)ccc2c1)c1ccco1	5.8*
S=C(NC1CCCCC1)C(=S)NC1CCCCC1	-1.1
COC(=O)c1c(NC(=O)CCC(=O)O)sc2c1CC(C)(C)OC2	0.59
O=c1c2cn[nH]c2[nH]c(=S)n1-c1ccc(Cl)cc1	0.26
COc1ccccc1C1Nc2c(C)cc(C)cc2-c2cc(C)nn21 (stereo unspecified)	2.9
CSc1cccc(NC(=S)/N=C/N(C)C)c1	1.2
O=C(CCSc1nnc(NC(=O)Cn2c(=O)oc3ccccc32)s1)Nc1ccccc1	2.6
S=C(NNc1ccccc1)c1ccccc1	5.2*
CCCCN1C(=O)C2(/C(=C(/O)c3ccc(OC)c(C)c3)C(=O)C(=O)N2CCOC)c2ccccc21 (stereo unspecified)	0.24
Cc1ccc(OCCn2c(SCCO)nc3ccccc32)cc1	0.65
COc1ccc(/C=N/NS(=O)(=O)c2ccc(Cl)cc2)cc1OC	3.5*
O=C(COc1ncnc2cc(Cl)ccc12)c1ccc(F)cc1	1.2
N#Cc1nccnc1Oc1ccc(Cl)cc1	-1.8
COC(=O)CSc1cc(C)nc(NC(C)=O)n1	0.03
CC1(C)CC(=O)C=C(SCCS(=O)(=O)c2ccc(Cl)cc2)S1	1.1
c1ccc2cc3[nH]c(CN4CCOCC4)nc3cc2c1	-0.55
Cc1coc(C)c1C(=O)CC1(O)C(=O)N(Cc2ccccc2)c2ccc(Br)cc21 (stereo unspecified)	3.8*
Nc1nc(-c2cccs2)cs1	-0.87
SMILES	Dicer processing
NCc1ccc(S(N)(=O)=O)cc1	-0.5
COC(=O)C1=C(C)NC2=C(C(=O)CC(C)(C)C2)C1c1ccc(OCc2ccccc2)c(OC)c1 (stereo unspecified)	-0.7
O=S(=O)(NCCc1ccccn1)c1ccc(-c2ccccn2)s1	-1.4
CCOC(=O)C1=NN(c2ccccc2)C2(C(=O)c3ccccc3C2=O)C1c1ccc(C)cc1 (stereo unspecified)	-0.57
C#CC(C)(C)NC(=S)Nc1ccc(C)cc1C	-0.73
CC1CCC2C(=O)N(c3ccc(Cl)cc3)C(=O)C2C1 (stereo unspecified)	-1.5
ONC(=Nc1ccc(Cl)c(Cl)c1)c1ccccc1	0.85
Cc1nnc(Nc2cccc(Cl)c2C)s1	3.4*
CN1CCN(C2Cc3ccccc3Sc3ccc(Cl)cc32)CC1 (stereo unspecified)	-0.53
COc1cccc(-c2cc3c(c(N)c2C#N)c(=O)oc2ccccc23)c1	-0.17
CSC(SC)=C(C#N)C(=O)c1cccc(C)c1	-0.63
Cn1c(=O)c(I)c(O)c2ccccc21	5.3*
O=C(O)Cc1sc(Nc2ccccn2)nc1-c1ccccc1	0.28
Oc1ccc(Cl)cc1C1=NN2C(C1)c1ccccc1OC2c1cccnc1 (stereo unspecified)	0.4
Oc1ccccc1C1=NN2C(C1)c1ccccc1OC2c1ccncc1 (stereo unspecified)	1.9
CSc1nc2ccccc2c(=O)n1CC(=O)C(C)(C)C	1.5
COc1ccc(C2=NN3C(C2)c2ccccc2OC3c2ccncc2)cc1 (stereo unspecified)	2.1
Cc1nc(C)c(-c2csc(Nc3ccc(N(C)C)cc3)n2)s1	4.1*
CN(C)c1ccc(C2(c3ccc(N(C)C)cc3)OC(=O)c3ccccc32)cc1	0.26
CSc1nc(C)nc(N(C)C)c1C#N	-0.5
CC(=O)OCC1OC(n2ccc(=O)[nH]c2=O)CC1OC(C)=O (stereo unspecified)	-0.08
Cc1cccc(-c2nc(N)nc(N)n2)c1	-0.46
COc1ccccc1C1CC(=O)C2=C(C1)NC(C)=C(C(=O)OCCOC(C)C)C2c1ccsc1 (stereo unspecified)	-0.82
CC(=O)Oc1ccc2c(c1)oc(=O)c1c3cc(OC(C)=O)c(OC(C)=O)cc3oc21	0.8
COc1ccccc1N1CCN(C(=O)C2CCCCC2)CC1	-0.28
SMILES	Dicer processing
Cc1ccc2c(=O)c(C(=O)c3ccccc3)coc2c1	5.5*
Cc1ccc(S(=O)(=O)N2CCN(S(=O)(=O)c3ccc(C)c(C)c3)C(C)C2)cc1C (stereo unspecified)	0.04
CC(C)(C)OC(=O)N[C@@H](Cc1ccccc1)C(=O)NN	2.5
COc1ccc(OCc2nnc3n2N=C(c2ccc(C)cc2)CS3)cc1	1.6
S=C(NN=C1CCCC1)NC1CC2CCC1C2 (stereo unspecified)	-0.5
COC(=O)C1=C(C)NC2=C(C(=O)CC(c3ccccc3OC)C2)C1c1cccc(OC)c1OC (stereo unspecified)	-0.37
